Bioassay records as filed in PubChem BioAssay.
This is a sample that favours compounds with a hit; in the whole collection about 21% have one here.
Pf growth 96h: Primary qHTS for delayed death inhibitors of the malarial parasite plastid, 96 hour incubation; P. falciparum luciferase reporter growth, 96 h; Potency, µM (top dose mostly 28.7 µM), inactives show at the top dose activity change, negative = inhibition, hits mostly inhibitors; 6.9% of 320,000 active; AID 504834, 2011; active means well fitted inhibition curve with a large enough effect; inconclusive means small, poorly fitted or top-dose-only effect, or another doubt; inactive means no such curve, though single readings can be large or run the other way; further: potency means the concentration at half of the fitted maximal effect; on the % scale 0 is the no-effect control and ±100 the full control effect
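P. falciparum expressing integrated firefly luciferase, in erythrocytes at 2% hematocrit, 0.05% parasitemia, incubated with compounds 96 h at 37 C, 5% CO2. Growth inhibition read as loss of luminescence; two-generation exposure targets delayed-death apicoplast inhibitors.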
Pf growth 48h: Primary qHTS for delayed death inhibitors of the malarial parasite plastid, 48 hour incubation; P. falciparum luciferase growth in erythrocytes, 48 h; Potency, µM (highest dose often 28.7 µM), for the others: at the top dose activity change, negative = inhibition, usual class: inhibitors; 5.9% of 310,000 active; active means well fitted inhibition curve with a large enough effect; inconclusive means small, poorly fitted or top-dose-only effect, or another doubt; inactive means no such curve, though single readings can be large or run the other way; further: potency means the concentration at half of the fitted maximal effect; on the % scale 0 is the no-effect control and ±100 the full control effect
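Here the parasites carry a stable luciferase gene and grow inside erythrocytes in Albumax-based RPMI medium with compound for one erythrocytic cycle. Activity is scored as loss of luminescent signal.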
SARS PLpro yeast: qHTS of Yeast-based Assay for SARS-CoV PLP. 0.19% of 330,000 active. Potency, µM (titrated, usually from 32.9 µM), inactives show at the highest dose activity, positive = growth rescue, most hits filed as activators. S. cerevisiae expressing SARS-CoV PLpro, growth rescue. AID 485353, 2010; further: potency means the concentration at half of the fitted maximal effect; 0% is about no effect; nearly all actives have a fitted effect of over 55% in size
NS1 inh: qHTS Assay for Inhibitors of Influenza NS1 Protein Function; Potency, µM (top dose mostly 46.1 µM), for inactives: at the top dose activity, positive = more growth; 0.4% of 270,000 active; AID 2326, 2010; further: potency means the concentration at half of the fitted maximal effect; actives are rising curves; nearly all actives have a fitted effect of over 50% in size
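Recovery from NS1-induced slow growth read by OD600 in budding yeast switched to galactose assay medium (pH 6.0, -URA) at 1:100 dilution. Compound 23 nl per well; the matching strain lacking NS1 serves as control.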
Shiga toxin inh: A qHTS for Small Molecule Inhibitors of Shiga Toxin; Vero cells, Shiga toxin protein synthesis inhibition reporter; 9.2% of 290,000 active; inhibition, % at 38.7 µM; AID 2315, 2010; in the data active means inhibition mostly above about 28%, no sharp cut-off; inactive means mostly below about 43%; further: 0% is about no effect
CHX counter: Cycloheximide Counterscreen for Small Molecule Inhibitors of Shiga Toxin; cell reporter, cycloheximide protein synthesis inhibition counterscreen; max response, %; 12% of 300,000 active; AID 2314, 2010; in the data active means max response mostly above about 13%, no sharp cut-off; inactive means mostly below about 14%; further: read at 38.3 µM for the half of the compounds with a filed dose; 0% is about no effect
* = called active by the depositor; [ ] = another dose, or the depositor's remark. Unless noted, the call rests on the fitted dose curve.

How did CSc1ncc(OCc2ccccc2)c(=O)[nH]1 do in these assays?
Pf growth 96h: 39.3%; Pf growth 48h: 3.5%; SARS PLpro yeast: -0.8%; NS1 inh: 0.5%; Shiga toxin inh: 6.0; CHX counter: 4.9

What do the screens show for `O=C(CSC1=NCCS1)Nc1ccnc2ccccc12`?
Pf growth 96h: 16.1%; Pf growth 48h: -4.9%; SARS PLpro yeast: 1.5%; NS1 inh: 7.3%; Shiga toxin inh: -12.0; CHX counter: -2.0

How did O=C(O)c1ccc(CSc2nnc(-c3cccnc3)n2-c2ccc(Br)cc2)cc1 do in these assays?
Pf growth 96h: -1.8%; Pf growth 48h: -7.2%; SARS PLpro yeast: 0.5%; NS1 inh: 5.2%; Shiga toxin inh: -7.8; CHX counter: -1.4

How did Cc1ccc(NC(=O)c2noc(C(C)C)c2[N+](=O)[O-])cc1 do in these assays?
Pf growth 96h: inconclusive; Pf growth 48h: inconclusive; SARS PLpro yeast: -0.2%; Shiga toxin inh: 78.4*; CHX counter: 55.4*

How did CC(=O)c1ccccc1C(=O)N1CCCC(CNC(=O)c2ccccc2Cl)C1 (stereo unspecified) do in these assays?
Pf growth 96h: inconclusive; Pf growth 48h: 16.1%; SARS PLpro yeast: -2.2%; NS1 inh: 8.8%; Shiga toxin inh: 31.8; CHX counter: 27.3*

What do the screens show for `O=C(Nc1ccc2c(c1)OCO2)Nc1cnccn1`?
Pf growth 48h: 142.0%; SARS PLpro yeast: -3.1%; NS1 inh: 2.3%; Shiga toxin inh: 58.4*; CHX counter: 26.9*

How did COc1ccc(OC)c(Cc2nnc(CCC(=O)NC(C3CC3)C3CC3)o2)c1 do in these assays?
Pf growth 96h: 24.7%; Pf growth 48h: 12.3%; SARS PLpro yeast: 0.9%; NS1 inh: 0.9%; Shiga toxin inh: 58.6; CHX counter: -2.1

Results for Cc1ccc(S(=O)(=O)CCC(=O)N(C)C2CCCCC2)cc1 ?
Pf growth 96h: -14.5%; Pf growth 48h: 8.0%; SARS PLpro yeast: -3.8%; NS1 inh: -0.9%; Shiga toxin inh: 25.6; CHX counter: 13.3*

Results for O=C(c1ccccc1NS(=O)(=O)c1cccc(C(F)(F)F)c1)N1CCc2ccccc21 ?
Pf growth 96h: 18.3%; Pf growth 48h: 4.6%; SARS PLpro yeast: -4.7%; NS1 inh: 24.4%; Shiga toxin inh: -3.0; CHX counter: -1.3

Results for Cc1csc(Nc2nc(N)c(C(=O)Nc3ccccc3)o2)n1 ?
Pf growth 96h: 3.29µM*; Pf growth 48h: 4.7%[0.00184 µM]; SARS PLpro yeast: 0.3%; NS1 inh: -4.0%; Shiga toxin inh: 97.9*; CHX counter: 39.4*

Results for COc1cccc(NC2=Nc3cccc4cccc2c34)c1 ?
Pf growth 96h: inconclusive; Pf growth 48h: 15.3%; SARS PLpro yeast: 10.0%; NS1 inh: -9.5%; Shiga toxin inh: 23.8; CHX counter: 21.4*

What do the screens show for `O=C(NCc1ccncc1)Nc1ccc2c(c1)OCO2`?
Pf growth 96h: inconclusive; Pf growth 48h: 57.1%; SARS PLpro yeast: 0.6%; NS1 inh: 4.6%; Shiga toxin inh: 40.5*; CHX counter: 25.6*

What do the screens show for `O=C(Nc1nc(-c2ccccc2)nc2ccccc12)c1ccc(F)cc1`?
Pf growth 96h: 64.0%; Pf growth 48h: 4.4%; SARS PLpro yeast: -1.3%; Shiga toxin inh: -7.9; CHX counter: -2.1

Results for CC(C(=O)Nc1ccc(O)cc1C(=O)O)N1C(=O)/C(=C\c2cccs2)SC1=S (stereo unspecified) ?
Pf growth 96h: inconclusive; Pf growth 48h: 19.5%; SARS PLpro yeast: inconclusive; NS1 inh: 17.3%; Shiga toxin inh: -15.6; CHX counter: -4.6

How did COc1cccc(OCc2nc3ccccc3[nH]2)c1 do in these assays?
Pf growth 96h: inconclusive; SARS PLpro yeast: -4.6%; NS1 inh: -115.2%; Shiga toxin inh: 93.4*; CHX counter: 35.5*

What do the screens show for `COc1ccc(N2CCN(Cc3cc(=O)oc4cc5c(cc34)CCCC5)CC2)cc1`?
Pf growth 96h: -19.7%; Pf growth 48h: -29.3%; SARS PLpro yeast: inconclusive; NS1 inh: inconclusive; Shiga toxin inh: 19.1; CHX counter: -4.7

What do the screens show for `CCOC(=O)CN(C)Cc1cn(C)nc1-c1ccc(Oc2ccccc2)cc1`?
Pf growth 96h: -17.5%; Pf growth 48h: 17.6%; SARS PLpro yeast: -5.4%; NS1 inh: -18.6%; Shiga toxin inh: -4.0; CHX counter: -1.1
